Measurements taken from the supplement of paper PMC6555819.

What was measured:
Assay in all cases: PBM binding z-score (relative to random genomic background probes); higher = stronger binding; sequences stand for … in GC…GCGATTGACAGCGTAGAATGAAGG
[1] = system: PPARg:RXRa DBDmut IVT, anti-RXR (DBD mutation: RXRa K156A/R161A, NR concentration 270 nM, RXRa partner concentration 90 nM)
How it was run: (§1)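 Probes were double-stranded and carried 34-nt variable regions with direct-repeat seeds, single-nucleotide variants, half-site ablations and random human genomic background sequences, printed on custom Agilent 4×180K protein-binding microarrays. Arrays were incubated 1 h with ligand-free nuclear receptor dimers in PBS pH 7.4, 2% milk, 0.02% Triton X-100, 1 mM DTT, 0.2 mg/mL BSA and 0.4 mg/ml salmon testes DNA. Antibodies against each partner (one per run) detected binding, and scanned fluorescence was regression-normalized. Binding z-scores use the random background probes as reference.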

[2] = system: PPARg:RXRa IVT, anti-PPARg (NR concentration 270 nM, RXRa partner concentration 90 nM)
How it was run: as §1

[3] = system: PPARg DBDmut:RXRa IVT, anti-PPARg (DBD mutation: PPARg1 K132A/R137A, NR concentration 270 nM, RXRa partner concentration 90 nM)
How it was run: as §1

[4] = system: PPARg DBDmut IVT, anti-PPARg (DBD mutation: PPARg1 K132A/R137A, NR concentration 270 nM)
How it was run: as §1

[5] = system: PPARg homodimer (NR concentration 180 nM)
How it was run: as §1

[6] = system: PXR:RXRa (NR concentration 270 nM, RXRa partner concentration 90 nM)
How it was run: as §1

[7] = system: PXR homodimer (NR concentration 270 nM)
How it was run: as §1

[8] = system: RARa:RXR (NR concentration 270 nM, RXRa partner concentration 90 nM)
How it was run: as §1

[9] = system: RARa homodimer (NR concentration 270 nM)
How it was run: as §1

[10] = system: RARb:RXRa (NR concentration 270 nM, RXRa partner concentration 90 nM)
How it was run: as §1

[11] = system: RARb homodimer (NR concentration 270 nM)
How it was run: as §1

[12] = system: RARg:RXRa (NR concentration 270 nM, RXRa partner concentration 90 nM)
How it was run: as §1

[13] = system: RARg homodimer (NR concentration 270 nM)
How it was run: as §1

[14] = system: RXRa DBDmut IVT, anti-RXR (DBD mutation: RXRa K156A/R161A, NR concentration 90 nM)
How it was run: as §1

[15] = system: RXRa homodimer (NR concentration 180 nM)
How it was run: as §1

[16] = system: THRa:RXRa (NR concentration 90 nM, RXRa partner concentration 90 nM)
How it was run: as §1

[17] = system: THRa homodimer (NR concentration 90 nM)
How it was run: as §1

[18] = system: VDR:RXRa (NR concentration 270 nM, RXRa partner concentration 90 nM)
How it was run: as §1

[19] = system: VDR homodimer (NR concentration 270 nM)
How it was run: as §1

Sequence | PBM binding z-score [1] | PBM binding z-score [2] | PBM binding z-score [3] | PBM binding z-score [4] | PBM binding z-score [5] | PBM binding z-score [6] | PBM binding z-score [7] | PBM binding z-score [8] | PBM binding z-score [9] | PBM binding z-score [10] | PBM binding z-score [11] | PBM binding z-score [12] | PBM binding z-score [13] | PBM binding z-score [14] | PBM binding z-score [15] | PBM binding z-score [16] | PBM binding z-score [17] | PBM binding z-score [18] | PBM binding z-score [19]
CCGAGTAGGTTATGGGGCATTCATGCAACGGTGA | 3.37 | 3.49 | -0.836 | 0.00847 | 0.908 | 0.114 | -0.204 | 0.175 | 0.24 | 0.981 | 0.909 | 0.699 | 0.725 | 0.0977 | 0.697 | 0.148 | -0.334 | 0.118 | 0.21
ACTTTTAGTTGAGACGAGGGCAACCGATAGGTTG | 0.771 | 0.663 | 1.4 | 1.16 | 0.208 | 1.33 | 0.341 | 1.59 | 0.167 | 1.24 | 1.35 | 0.942 | 1.03 | 0.926 | 0.7 | 2.53 | 0.433 | 0.832 | 1.02
CGAACTAGGCCAGAACAGGACAGTGAAGGATGAT | 3.99 | 3.44 | 0.251 | 0.0234 | 0.0323 | -0.123 | -0.145 | 0.379 | 0.0972 | 0.171 | 0.156 | 0.158 | 0.409 | 0.019 | 0.291 | 0.634 | -0.576 | -0.283 | -0.245
CAGGCTAGGTCAGGGCCAGTATAGGAGGAACGTT | 1.77 | 2.27 | -0.979 | -1.24 | 0.901 | 0.235 | -0.157 | 0.946 | 0.278 | 3.6 | 2.77 | 3.07 | 4.16 | -0.54 | 1.45 | 1.95 | 0.49 | 0.258 | 0.035
TCTATTAGTTGAAGGGCAACAGACGAGTCCGTTT | 2.12 | 0.473 | 0.759 | 0.516 | 1.01 | 0.991 | 0.988 | 0.764 | 1.52 | 1.55 | 1.14 | 0.634 | 0.745 | 1.68 | 0.567 | 0.209 | 0.0682 | 1.01 | 1.55
AATACAGGGTCACTAGGCCTGAGTAGGTACGAAT | 2.96 | 4.76 | 1.25 | 1.34 | 2.04 | 2.85 | 0.251 | 3.86 | 0.431 | 4.06 | 3.04 | 4.82 | 4.35 | 2.53 | 5.28 | 3.13 | 0.975 | 3.84 | 1.81
TCATATAGGTAACAGGTGAAAGTCGGTGTGGTAA | 5.02 | 4.81 | 0.985 | 1.02 | 1.4 | 0.896 | 0.535 | 0.876 | 1.18 | 1 | 1.03 | 0.519 | 0.556 | 1.41 | 1.11 | 0.822 | 0.292 | 0.96 | 0.21
CCTACTGGGCCAAAGGTTATTGATTCCAATGCTC | 5.27 | 5.88 | 0.256 | -0.287 | 0.925 | 1.39 | 0.0532 | 2.34 | -0.256 | 1.53 | 1.57 | 2.07 | 0.739 | 0.31 | 2.12 | 1.13 | -0.123 | 1.34 | 0.0494
GCGACTGGGGCATCAGCCGGTTACCATAACTTAA | 3.39 | 2.34 | -1.15 | -1.34 | -0.348 | -0.89 | -0.327 | -0.651 | -1.07 | 0.332 | 0.131 | 0.11 | 0.063 | -0.636 | -0.543 | -0.0849 | -0.579 | -0.669 | -0.974
CCTACTGGGCCACGAAAGGTCATCGATTCAGTGA | 5.98 | 5.97 | -0.47 | 0.605 | 4.31 | 5.62 | 0.616 | 6.08 | 0.927 | 4.17 | 4.88 | 5.15 | 4.75 | 0.398 | 5.62 | 4 | 1.08 | 4.24 | 1.56
TTACCAAGGTGAGCTGAGGCCGTTGATCCAACTC | 0.88 | 1.24 | -0.955 | -0.387 | -0.831 | 2.17 | -0.968 | 1.15 | -1.4 | 1.09 | 0.505 | -0.177 | -0.0104 | -0.748 | -0.163 | 3.6 | 0.533 | 0.537 | -0.339
TCTTGTAGATCAAGCAGGTTAACAAAGCCTGAGT | 1.57 | 0.741 | 0.45 | 0.44 | 0.0405 | 0.699 | 0.326 | 0.629 | -0.263 | 0.298 | 0.14 | 0.253 | 0.0907 | 0.714 | 0.594 | 0.705 | -0.265 | 0.729 | 0.178
CCTCGAAGGACAGAAGGTCAGAGCTGTCCGCTTT | -0.0695 | -0.0413 | -0.921 | -1.97 | 1.14 | 1.08 | -0.321 | 1.83 | 0.748 | 3.06 | 3.54 | 3.21 | 2.98 | 0.128 | 1.76 | 1.62 | 0.0154 | 0.957 | 0.121
TCTCGGAGGACACGAAGGCCAGAGCTTTCCAGAG | 1.5 | 0.0169 | -0.633 | -1.61 | -0.704 | -0.278 | -0.919 | -0.235 | -1.31 | 1.82 | 1 | 0.605 | 1.84 | 0.482 | 0.00493 | 1.43 | 0.215 | -0.411 | -0.212
ATCTCTAGGTAATCAAGTTCAGTGAATGCCGAAC | 2.71 | 2.29 | 0.964 | 0.455 | 0.892 | 1.95 | 2 | 0.799 | 0.778 | 1 | 1.24 | 0.838 | 0.72 | 0.825 | 0.439 | 1.26 | 0.487 | 4.21 | 2.59
